Data from PMC7862700, “An all-to-all approach to the identification of sequence-specific readers for epigenetic DNA modifications on cytosine”.

Assays:
Assay in all cases: DAPPL (digital affinity profiling via proximity ligation, sequencing); 10 mM Tris-HCl pH 7.5, 50 mM NaCl, 1 mM DTT, 4% glycerol, room temperature, 30 min; GST-TFs on glutathione beads, 16-mer random dsDNA library, 0.1% formaldehyde crosslink after washing; high values mean tight binding
Conditions in all cases: protein: recombinant; tags: N-terminal GST; dsDNA, one strand shown
[1] = molecular target: T1, FLI1 (Homo sapiens, UniProt Q01543 1-452)
T1 sequence: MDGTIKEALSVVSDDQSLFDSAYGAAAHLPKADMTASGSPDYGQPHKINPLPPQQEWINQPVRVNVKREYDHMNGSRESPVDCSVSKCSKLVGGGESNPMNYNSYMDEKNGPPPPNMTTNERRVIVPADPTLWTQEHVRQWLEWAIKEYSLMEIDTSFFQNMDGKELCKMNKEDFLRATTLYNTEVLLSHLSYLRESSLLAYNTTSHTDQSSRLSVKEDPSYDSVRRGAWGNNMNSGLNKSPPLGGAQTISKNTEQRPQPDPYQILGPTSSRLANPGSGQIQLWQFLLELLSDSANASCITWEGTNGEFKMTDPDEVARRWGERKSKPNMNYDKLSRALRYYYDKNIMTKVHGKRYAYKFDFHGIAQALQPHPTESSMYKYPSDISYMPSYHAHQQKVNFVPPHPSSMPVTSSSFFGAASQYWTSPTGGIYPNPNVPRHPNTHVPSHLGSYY
Procedure, shortened: (§1)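 Binding signal is defined as a hexamer's read frequency for one factor over its frequency for the tag-only sample. To obtain reads, GST-fused human transcription factors were expressed in yeast, captured on glutathione beads, barcoded with DNA and pooled with that sample. Pools met 200 nmole of a 16-mer random double-stranded DNA library in Tris/NaCl/DTT/glycerol buffer for 30 min at room temperature before washing, 0.1% formaldehyde crosslinking, proximity ligation (BsaI/T4 ligase, 1 h, 37 °C), PCR and Illumina NextSeq500 sequencing.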

[2] = molecular target: T2, ELK1 (Homo sapiens, UniProt P19419 1-428)
T2 sequence: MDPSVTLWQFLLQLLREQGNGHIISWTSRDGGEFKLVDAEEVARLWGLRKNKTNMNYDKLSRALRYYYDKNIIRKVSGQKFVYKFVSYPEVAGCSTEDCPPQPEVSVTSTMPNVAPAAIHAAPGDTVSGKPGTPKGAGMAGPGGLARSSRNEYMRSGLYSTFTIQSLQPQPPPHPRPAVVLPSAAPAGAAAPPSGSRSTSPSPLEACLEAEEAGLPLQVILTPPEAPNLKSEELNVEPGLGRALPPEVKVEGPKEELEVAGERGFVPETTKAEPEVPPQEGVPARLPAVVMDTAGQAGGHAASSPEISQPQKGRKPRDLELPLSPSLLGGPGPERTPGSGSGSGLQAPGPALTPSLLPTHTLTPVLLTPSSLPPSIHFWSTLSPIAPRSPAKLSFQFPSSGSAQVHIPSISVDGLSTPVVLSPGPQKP
Procedure, shortened: as §1

[3] = molecular target: T3, GABPA (Homo sapiens, UniProt Q06546 1-454)
T3 sequence: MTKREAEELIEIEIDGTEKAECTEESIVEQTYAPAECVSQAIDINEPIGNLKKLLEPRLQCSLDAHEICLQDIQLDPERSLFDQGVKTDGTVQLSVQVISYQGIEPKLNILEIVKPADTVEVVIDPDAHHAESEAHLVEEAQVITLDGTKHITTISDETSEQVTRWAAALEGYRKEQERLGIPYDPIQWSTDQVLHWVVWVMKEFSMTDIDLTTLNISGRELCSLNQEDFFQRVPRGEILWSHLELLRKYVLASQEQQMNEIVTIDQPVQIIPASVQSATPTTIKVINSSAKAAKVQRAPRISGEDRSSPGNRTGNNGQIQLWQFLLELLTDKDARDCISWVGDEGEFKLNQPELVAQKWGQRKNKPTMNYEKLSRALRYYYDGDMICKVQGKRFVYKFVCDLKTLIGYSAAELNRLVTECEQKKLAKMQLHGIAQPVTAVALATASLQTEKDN
Procedure, shortened: as §1

[4] = molecular target: T4, ERG (Homo sapiens, UniProt P11308 1-479)
T4 sequence: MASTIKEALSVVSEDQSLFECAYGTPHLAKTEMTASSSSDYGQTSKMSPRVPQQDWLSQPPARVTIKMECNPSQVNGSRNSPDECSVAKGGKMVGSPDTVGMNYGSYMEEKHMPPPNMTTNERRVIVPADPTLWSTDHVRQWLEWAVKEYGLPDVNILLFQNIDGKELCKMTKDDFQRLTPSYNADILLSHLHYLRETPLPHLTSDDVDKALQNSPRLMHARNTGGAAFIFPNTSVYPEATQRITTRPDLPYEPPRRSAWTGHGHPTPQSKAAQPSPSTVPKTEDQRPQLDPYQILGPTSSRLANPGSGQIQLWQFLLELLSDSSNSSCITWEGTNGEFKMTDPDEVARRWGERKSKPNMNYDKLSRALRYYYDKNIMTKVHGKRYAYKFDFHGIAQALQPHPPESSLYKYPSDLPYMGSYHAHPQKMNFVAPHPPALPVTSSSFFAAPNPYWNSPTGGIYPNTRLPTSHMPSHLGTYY
Procedure, shortened: as §1

[5] = molecular target: ELF1 (Homo sapiens, UniProt P32519 1-619)
Procedure, shortened: as §1

[6] = molecular target: T5, EHF (Homo sapiens, UniProt Q9NZC4 1-300)
T5 sequence: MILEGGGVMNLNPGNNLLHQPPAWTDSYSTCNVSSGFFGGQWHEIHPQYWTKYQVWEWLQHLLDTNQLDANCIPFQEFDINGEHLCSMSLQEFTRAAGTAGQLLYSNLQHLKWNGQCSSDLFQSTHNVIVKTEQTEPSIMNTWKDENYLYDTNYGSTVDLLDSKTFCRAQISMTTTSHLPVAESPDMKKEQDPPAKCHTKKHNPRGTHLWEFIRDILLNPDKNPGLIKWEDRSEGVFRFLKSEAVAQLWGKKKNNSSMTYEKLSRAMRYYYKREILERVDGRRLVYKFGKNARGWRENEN
Procedure, shortened: as §1

[7] = molecular target: SPI1 (Homo sapiens, UniProt P17947 1-270)
Procedure, shortened: as §1

[8] = molecular target: SPIB (Homo sapiens, UniProt Q01892 1-262)
Procedure, shortened: as §1

[9] = molecular target: T6, ELK3 (Homo sapiens, UniProt P41970 1-407)
T6 sequence: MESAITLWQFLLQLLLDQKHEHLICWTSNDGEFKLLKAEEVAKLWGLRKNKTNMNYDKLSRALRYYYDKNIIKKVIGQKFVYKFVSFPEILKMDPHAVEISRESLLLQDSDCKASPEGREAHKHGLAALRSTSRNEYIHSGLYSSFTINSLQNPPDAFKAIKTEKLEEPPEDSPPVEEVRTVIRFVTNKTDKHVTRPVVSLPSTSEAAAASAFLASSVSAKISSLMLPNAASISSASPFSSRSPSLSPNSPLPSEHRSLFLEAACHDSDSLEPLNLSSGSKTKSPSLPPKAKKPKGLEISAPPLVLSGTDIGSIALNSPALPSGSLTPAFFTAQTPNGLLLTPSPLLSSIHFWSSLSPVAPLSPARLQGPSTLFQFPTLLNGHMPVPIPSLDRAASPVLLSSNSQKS
Procedure, shortened: as §1

[10] = molecular target: T7, FEV (Homo sapiens, UniProt Q99581 1-238)
T7 sequence: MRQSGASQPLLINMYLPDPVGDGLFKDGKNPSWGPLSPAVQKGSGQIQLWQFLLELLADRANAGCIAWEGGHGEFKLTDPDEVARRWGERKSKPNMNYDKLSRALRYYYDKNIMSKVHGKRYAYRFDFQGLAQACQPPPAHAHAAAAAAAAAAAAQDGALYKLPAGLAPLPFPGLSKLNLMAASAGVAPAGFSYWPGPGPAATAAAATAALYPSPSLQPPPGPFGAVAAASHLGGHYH
Procedure, shortened: as §1

[11] = molecular target: ETV5 (Homo sapiens, UniProt P41161 1-510)
Procedure, shortened: as §1

[12] = molecular target: T8, SPIC (Homo sapiens, UniProt Q8N5J4 1-248)
T8 sequence: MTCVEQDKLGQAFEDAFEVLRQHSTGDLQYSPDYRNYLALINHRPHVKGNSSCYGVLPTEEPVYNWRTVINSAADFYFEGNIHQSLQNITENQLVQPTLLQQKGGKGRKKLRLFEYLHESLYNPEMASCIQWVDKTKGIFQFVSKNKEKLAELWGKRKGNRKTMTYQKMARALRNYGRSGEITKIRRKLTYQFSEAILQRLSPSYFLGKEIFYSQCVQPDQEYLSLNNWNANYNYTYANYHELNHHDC
Procedure, shortened: as §1

[13] = molecular target: ELF4 (Homo sapiens, UniProt Q99607 1-663)
Procedure, shortened: as §1

[14] = molecular target: T9, ELK4 (Homo sapiens, UniProt P28324-2 1-405)
T9 sequence: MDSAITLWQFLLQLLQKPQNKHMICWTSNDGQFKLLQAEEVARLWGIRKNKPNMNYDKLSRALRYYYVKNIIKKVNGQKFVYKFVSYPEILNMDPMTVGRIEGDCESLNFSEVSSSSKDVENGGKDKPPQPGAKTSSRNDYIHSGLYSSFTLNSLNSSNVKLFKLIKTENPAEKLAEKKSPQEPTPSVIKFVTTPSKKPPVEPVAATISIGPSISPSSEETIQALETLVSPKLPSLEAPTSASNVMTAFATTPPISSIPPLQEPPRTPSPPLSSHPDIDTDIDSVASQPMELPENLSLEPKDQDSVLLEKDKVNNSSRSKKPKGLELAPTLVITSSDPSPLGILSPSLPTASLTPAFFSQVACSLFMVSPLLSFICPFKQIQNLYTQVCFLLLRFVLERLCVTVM
Procedure, shortened: as §1

[15] = molecular target: T10, ETV2 (Homo sapiens, UniProt O00321 1-342)
T10 sequence: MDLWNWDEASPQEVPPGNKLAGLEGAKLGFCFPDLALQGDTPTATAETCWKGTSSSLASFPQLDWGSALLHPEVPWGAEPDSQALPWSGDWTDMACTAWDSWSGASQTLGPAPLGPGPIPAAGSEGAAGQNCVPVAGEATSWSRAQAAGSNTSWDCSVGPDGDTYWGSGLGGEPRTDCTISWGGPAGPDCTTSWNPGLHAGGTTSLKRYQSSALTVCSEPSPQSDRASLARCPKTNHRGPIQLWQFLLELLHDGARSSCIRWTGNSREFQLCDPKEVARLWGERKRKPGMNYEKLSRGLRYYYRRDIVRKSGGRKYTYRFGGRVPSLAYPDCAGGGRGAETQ
Procedure, shortened: as §1

[16] = molecular target: ETV1 (Homo sapiens, UniProt P50549 1-477)
Procedure, shortened: as §1

[17] = molecular target: T11, ELF3 (Homo sapiens, UniProt P78545 1-371)
T11 sequence: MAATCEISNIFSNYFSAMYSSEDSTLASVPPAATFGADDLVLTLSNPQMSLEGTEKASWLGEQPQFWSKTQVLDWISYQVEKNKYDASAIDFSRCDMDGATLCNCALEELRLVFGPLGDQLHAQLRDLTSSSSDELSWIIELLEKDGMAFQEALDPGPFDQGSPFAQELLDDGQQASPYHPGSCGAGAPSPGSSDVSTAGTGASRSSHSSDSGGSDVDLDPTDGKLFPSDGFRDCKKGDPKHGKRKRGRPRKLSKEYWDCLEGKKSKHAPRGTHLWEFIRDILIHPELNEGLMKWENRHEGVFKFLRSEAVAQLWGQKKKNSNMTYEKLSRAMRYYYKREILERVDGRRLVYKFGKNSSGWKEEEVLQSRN
Procedure, shortened: as §1

Chain of ELF4 (Q99607 whole entry): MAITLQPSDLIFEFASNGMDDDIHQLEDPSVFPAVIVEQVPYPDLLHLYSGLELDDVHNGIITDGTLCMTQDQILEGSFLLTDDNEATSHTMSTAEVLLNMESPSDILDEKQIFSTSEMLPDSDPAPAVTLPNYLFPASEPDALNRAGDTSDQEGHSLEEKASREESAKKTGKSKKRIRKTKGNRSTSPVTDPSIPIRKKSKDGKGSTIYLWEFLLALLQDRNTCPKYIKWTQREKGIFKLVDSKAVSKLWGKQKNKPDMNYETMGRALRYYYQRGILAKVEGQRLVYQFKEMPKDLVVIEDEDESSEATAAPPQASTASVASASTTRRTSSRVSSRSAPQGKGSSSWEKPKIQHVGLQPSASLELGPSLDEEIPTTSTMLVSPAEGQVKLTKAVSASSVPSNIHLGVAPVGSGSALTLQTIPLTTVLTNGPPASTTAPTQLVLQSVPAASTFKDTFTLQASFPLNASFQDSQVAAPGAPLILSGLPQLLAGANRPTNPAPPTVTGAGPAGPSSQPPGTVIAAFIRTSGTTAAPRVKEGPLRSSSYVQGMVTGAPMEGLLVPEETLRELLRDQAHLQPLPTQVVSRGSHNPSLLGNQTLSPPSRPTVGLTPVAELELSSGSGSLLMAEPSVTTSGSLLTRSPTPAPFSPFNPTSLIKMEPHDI
Chain of SPIB (Q01892 whole entry): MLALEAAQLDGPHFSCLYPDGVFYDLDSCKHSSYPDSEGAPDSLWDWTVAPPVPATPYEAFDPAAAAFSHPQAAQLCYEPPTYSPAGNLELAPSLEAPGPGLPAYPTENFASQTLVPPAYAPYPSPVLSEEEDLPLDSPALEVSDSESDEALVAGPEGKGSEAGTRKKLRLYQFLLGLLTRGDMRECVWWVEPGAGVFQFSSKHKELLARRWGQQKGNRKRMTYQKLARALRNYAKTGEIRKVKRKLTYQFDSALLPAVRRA
Chain of ETV1 (P50549 whole entry): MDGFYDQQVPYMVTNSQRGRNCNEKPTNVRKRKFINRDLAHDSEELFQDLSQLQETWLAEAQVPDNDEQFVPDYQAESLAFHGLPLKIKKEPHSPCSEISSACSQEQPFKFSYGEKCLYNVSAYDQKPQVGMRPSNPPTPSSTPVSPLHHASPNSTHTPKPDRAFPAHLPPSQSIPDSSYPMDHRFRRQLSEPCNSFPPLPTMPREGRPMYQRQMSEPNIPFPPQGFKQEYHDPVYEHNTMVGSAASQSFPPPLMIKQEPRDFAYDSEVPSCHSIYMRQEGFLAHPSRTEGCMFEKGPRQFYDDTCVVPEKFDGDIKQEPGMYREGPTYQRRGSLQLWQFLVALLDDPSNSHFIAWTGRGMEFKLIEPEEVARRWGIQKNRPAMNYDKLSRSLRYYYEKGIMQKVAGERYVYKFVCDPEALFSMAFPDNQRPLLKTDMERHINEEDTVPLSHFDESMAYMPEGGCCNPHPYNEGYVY
Chain of ETV5 (P41161 whole entry): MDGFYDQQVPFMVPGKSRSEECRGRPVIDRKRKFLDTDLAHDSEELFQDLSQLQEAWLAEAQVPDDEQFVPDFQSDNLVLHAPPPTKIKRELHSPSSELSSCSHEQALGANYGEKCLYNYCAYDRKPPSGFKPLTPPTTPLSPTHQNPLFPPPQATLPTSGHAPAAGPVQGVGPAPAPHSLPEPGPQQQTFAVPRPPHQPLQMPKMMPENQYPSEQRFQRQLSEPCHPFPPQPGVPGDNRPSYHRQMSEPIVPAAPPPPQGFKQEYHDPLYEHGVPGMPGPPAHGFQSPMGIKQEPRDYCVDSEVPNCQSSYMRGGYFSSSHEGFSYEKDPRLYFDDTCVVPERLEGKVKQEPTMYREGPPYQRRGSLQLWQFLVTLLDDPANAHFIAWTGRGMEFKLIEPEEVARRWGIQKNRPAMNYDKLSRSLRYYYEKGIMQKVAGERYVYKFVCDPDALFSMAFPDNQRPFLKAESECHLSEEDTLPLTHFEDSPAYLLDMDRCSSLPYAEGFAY
Chain of ELF1 (P32519 whole entry): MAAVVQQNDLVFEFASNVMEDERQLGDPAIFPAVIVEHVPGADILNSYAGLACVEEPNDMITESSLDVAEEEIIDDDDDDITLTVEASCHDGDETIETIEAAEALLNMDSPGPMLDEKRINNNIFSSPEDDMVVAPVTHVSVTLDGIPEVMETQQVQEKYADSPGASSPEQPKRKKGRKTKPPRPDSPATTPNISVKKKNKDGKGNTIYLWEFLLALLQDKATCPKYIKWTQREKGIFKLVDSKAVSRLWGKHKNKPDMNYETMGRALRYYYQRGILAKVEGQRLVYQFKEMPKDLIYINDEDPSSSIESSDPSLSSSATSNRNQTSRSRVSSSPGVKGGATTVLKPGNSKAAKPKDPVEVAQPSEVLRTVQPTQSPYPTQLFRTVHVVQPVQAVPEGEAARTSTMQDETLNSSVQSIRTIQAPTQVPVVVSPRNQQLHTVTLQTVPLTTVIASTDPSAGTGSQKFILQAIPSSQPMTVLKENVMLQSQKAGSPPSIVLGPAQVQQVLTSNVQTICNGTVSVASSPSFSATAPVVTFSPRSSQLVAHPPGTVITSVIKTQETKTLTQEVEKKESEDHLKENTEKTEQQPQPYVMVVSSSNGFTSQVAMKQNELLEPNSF

| Sequence | binding signal [1] | binding signal [2] | binding signal [3] | binding signal [4] | binding signal [5] | binding signal [6] | binding signal [7] | binding signal [8] | binding signal [9] | binding signal [10] | binding signal [11] | binding signal [12] | binding signal [13] | binding signal [14] | binding signal [15] | binding signal [16] | binding signal [17] |
| --- | --- | --- | --- | --- | --- | --- | --- | --- | --- | --- | --- | --- | --- | --- | --- | --- | --- |
| TGGCCC | 1.02 fold enrichment (6-mer frequency, TF over GST control) | 1.13 fold enrichment (6-mer frequency, TF over GST control) | 1.24 fold enrichment (6-mer frequency, TF over GST control) | 1.13 fold enrichment (6-mer frequency, TF over GST control) | 1.05 fold enrichment (6-mer frequency, TF over GST control) | 1.02 fold enrichment (6-mer frequency, TF over GST control) | 1.17 fold enrichment (6-mer frequency, TF over GST control) | 1.12 fold enrichment (6-mer frequency, TF over GST control) | 1.16 fold enrichment (6-mer frequency, TF over GST control) | 1.09 fold enrichment (6-mer frequency, TF over GST control) | 1.12 fold enrichment (6-mer frequency, TF over GST control) | 1.18 fold enrichment (6-mer frequency, TF over GST control) | 1.14 fold enrichment (6-mer frequency, TF over GST control) | 1.19 fold enrichment (6-mer frequency, TF over GST control) | 1.18 fold enrichment (6-mer frequency, TF over GST control) | 1.15 fold enrichment (6-mer frequency, TF over GST control) | – |
| ACAATG | 1.1 fold enrichment (6-mer frequency, TF over GST control) | 1.06 fold enrichment (6-mer frequency, TF over GST control) | 1.17 fold enrichment (6-mer frequency, TF over GST control) | 1.14 fold enrichment (6-mer frequency, TF over GST control) | 1.15 fold enrichment (6-mer frequency, TF over GST control) | 1.09 fold enrichment (6-mer frequency, TF over GST control) | 1.06 fold enrichment (6-mer frequency, TF over GST control) | 1.16 fold enrichment (6-mer frequency, TF over GST control) | 1.08 fold enrichment (6-mer frequency, TF over GST control) | 1.08 fold enrichment (6-mer frequency, TF over GST control) | 1.11 fold enrichment (6-mer frequency, TF over GST control) | 1.08 fold enrichment (6-mer frequency, TF over GST control) | 1.13 fold enrichment (6-mer frequency, TF over GST control) | 1.16 fold enrichment (6-mer frequency, TF over GST control) | – | 1.07 fold enrichment (6-mer frequency, TF over GST control) | 1.17 fold enrichment (6-mer frequency, TF over GST control) |
